PubChem BioAssay (NCATS)
Results filed as inconclusive are left out. Values without a mark were called inactive. The source made the active and inactive calls. Calls come from the whole dose curve; as a rule, active = well fitted activation curve with a large enough effect; inconclusive = small, poorly fitted or top-dose-only effect; inactive = flat fitted curve, though single readings scatter.

assay: HEK293 12hr Apoptosis Induction qHTS against the NCATS CANVASS Library (AID 1347361); settings: HEK293 caspase-3/7 Caspase-Glo luminescence; series mostly up to 46.1 µM; caspase activation: at the top concentration; note: 0% is about no effect
Description: Natural products and their derivatives continue to be wellsprings of nascent therapeutic potential. However, many laboratories have limited resources for biological evaluation, leaving their previously isolated or synthesized compounds largely or completely untested. To address this issue, the Canvass library of natural products was assembled (https://tripod.nih.gov/canvass), in collaboration with academic and industry researchers, for quantitative high-throughput screening (qHTS) across a diverse set of cell-based and biochemical assays. The pure (>85% purity by liquid chromatography/mass spectrometry [LC/MS]) Canvass library of 346 natural products were submitted by 45 academic laboratories and companies around the world. We collected pure natural products to circumvent deconvolution and structure elucidation due to time and resource limitations. The library was formatted into 1536-well plates and evaluated in 50 qHTS (in an 11-pnt concentration series) bioassays with broad scope of disease-relevant mechanisms. The resulting data set from 50 different assays was then systematically analyzed to identify overall trends and specific natural products with interesting biological activities. Reported herein are the results of each individual qHTS and their corresponding assay protocol. The Caspase-Glo (R) (Promega) is a homogeneous, luminescent assay that measures caspase activity. The detection substrate contains tetrapeptide sequence DEVD in an "add-mix-measure" format. The reagent generates a luminescent signal produced by a thermostable luciferase. The luminescence is proportional to the amount of caspase activity in the assay reaction. National Center for Advancing Translational Sciences (NCATS), Rockville, MD National Institute of Health (NIH), Bethesda, Maryland
Cancer Cell Apoptosis Assay 1. In a 1536 well, white solid bottom tissue culture plates (Corning 7494), HEK293 cancer cells in DMEM + 10% FBS + 1% P/S media were dispensed in each well at a final concentration of 500 cells / well (5uL volume) using the Multidrop Combi (Thermo Fisher Scientific) dispenser. 2. Compounds were pin transferred (~23nL volume) via Wako Pin-tool (Wako Automation, Richmond VA) equipped with a 1536 pin head. The assay plates were treated with compounds in a concentration series with a final concentration range of […] to 103uM. 3. Doxorubicin was used as a control in a 16pnt titration (1mM; 1:2 dilution; 16-points; n = 2; column 3, rows 1 - 32) and was pin transferred via Wako Pin-tool equipped with a 1536 pin head. The final concentration range of doxorubicin is 0.1nM - 4uM. 4. The assay plates were incubated for 12 hours at 37 degrees C/5% CO2/95% Rh. 5. 3uL Caspase-Glo 3/7 (R) (Promega) detection reagent was then added to the assay plates (columns 2 - 48, rows 1 - 32) and incubated at room temperature, covered from light, for 15 min. 6. Luminescence signal was acquired via the ViewLux plate reader (PerkinElmer) using a clear filter, 20 second exposure, and 2x binning settings.

| Structure (SMILES) | caspase activation | outcome |
| --- | --- | --- |
| CO/C=C/C(=O)c1cc2cnc3c(N)cc(=NC(=O)C(C)C)c([nH]1)c23 | 6.06% | – |
| CC(C)=CC[C@H]1C[C@@]2(CC=C(C)C)C(=O)[C@](CC=C(C)C)(C(=O)C(C(=O)c3ccccc3)=C2O)C1(C)C | -2.42% | – |
| C[C@H](c1cnc(N)[nH]1)c1ccc(O)c2[nH]cc(-c3cnc(-c4c[nH]c5ccccc45)c(=O)[nH]3)c12 | -1.69% | – |
| Cc1cc(C)c(O)c(C(=O)CC2CC(=O)NC(=O)C2)c1 | -2.94% | – |
| COC(=O)c1cccc2oc(-c3cccc4oc(-c5c(C)cccc5O)nc34)nc12 | 2.21% | – |
| C[C@H]1CCC2(OC1)O[C@H]1C[C@H]3[C@@H]4CC(=O)[C@]5(O)C[C@H](O)CC[C@@]5(C)[C@H]4CC[C@@]3(C)[C@H]1[C@H]2C (stereo not given in full) | 7.18% | – |
| O[C@H]1c2ccccc2-c2c3c(cc4c2[C@@H]1NCC4)OCO3 | 5.72% | – |
| C[C@@]12CCC[C@@](C)(C(=O)O)[C@H]1CC[C@@]13C[C@@H](CC[C@H]12)[C@](C)(O)C3 | 1.2% | – |
| CC(C)=CCC[C@]12c3cc4c(cc3CC[C@@]1(C)[C@H](C)CC[C@@H]2O)[nH]c1ccccc14 | 2.86% | – |
| CC[C@H]1[C@@H](C)[C@@H](c2cc(OC)c(OC)cc2OC)[C@H](C)[C@@H](c2cc(OC)c(OC)cc2OC)[C@@]12C=C(OC)C(=O)C=C2OC | 0.861% | – |
| COc1c(O)cc(O)c2c(=O)cc(-c3ccccc3)oc12 | 1.47% | – |
| C=C[C@]1(C)CC[C@@H]([C@H](C)C(=O)CC=C(C)C)O1 | 0.414% | – |
| CCCc1c2c([nH]c(=O)c1C)C(=O)c1[nH]c(=O)c(C)c(CCC)c1C2=O | -3.27% | – |
| COc1cc(C2C3=C(Cc4cc5c(cc42)OCO5)C(=O)OC3)cc(OC)c1OC (stereo not given) | 3.84% | – |
| C=C1C[C@H]2O[C@@H]3[C@@H]4[C@H](CC[C@@](C)(O)[C@@H]42)[C@H](C)COC3(C)[C@@H](OC(=O)CCCCCCC)C[C@H]1O (stereo not given in full) | 6.07% | – |
| CC[C@H](O)CCCCC[C@@H]1NC(=O)[C@H]2CCCCN2C(=O)[C@H]([C@H](C)CC)NC(=O)[C@H](Cc2cn(OC)c3ccccc23)NC1=O | 4.35% | – |
| O=C(OC[C@H]1O[C@@H](OC(=O)c2cc(O)c(O)c(O)c2)[C@H](OC(=O)c2cc(O)c(O)c(O)c2)[C@@H](OC(=O)c2cc(O)c(O)c(O)c2)[C@@H]1OC(=O)c1cc(O)c(O)c(O)c1)c1cc(O)c(O)c(O)c1 | 1.47% | – |
| C/C(=C\[C@H](C)C(=O)/C=C/CC1CC(=O)NC(=O)C1)[C@@H]1OC(=O)/C=C/CC/C=C/C[C@@H](O)[C@@H]1C | 11.3% | – |
| Oc1ccc(C2Oc3cc(O)c4c(c3[C@@H]2c2cc(O)cc(O)c2)[C@H]2C(c3ccc(O)cc3)c3c(O)cc5c(c3[C@H]2C4c2ccc(O)cc2)[C@H](c2cc(O)cc(O)c2)C(c2ccc(O)cc2)O5)cc1 (stereo not given in full) | 0.316% | – |
| CC(C)=CCCC(C)(O)[C@H]1CC=C(C)C(O)C1 (stereo not given in full) | 2.63% | – |

| Structure (SMILES) | caspase activation | outcome |
| --- | --- | --- |
| Cc1cc(O)cc2c1C(=O)c1c(O)cc(O)cc1C2=O | 3.07% | – |
| C=CC(CCCCC)C1C(=O)NC(=O)C1C(=O)C1C(/C=C/C)C=CC2CC(C(=O)O)CC(C)C21 (stereo not given) | 3.73% | – |
| CN1CC[C@@]2([C@@]34CCN(C)[C@@H]3Nc3ccccc34)c3ccccc3N[C@@H]12 | 4.13% | – |
| CCC(=O)CCCCC[C@@H]1NC(=O)[C@H]2CCCCN2C(=O)[C@H](C(C)C)NC(=O)[C@H](Cc2cn(OC)c3ccccc23)NC1=O | 3.56% | – |
| CO[C@@H](C[C@@H](C)[C@@H](O)/C=C/C=C/CNC(=O)C(C)(C)[C@H](O)\C(C)=C/C=C\C=C\Cc1cnco1)[C@]1(O)[C@@H](C)C(=O)N(C)[C@@]12COC2=O | -1.43% | – |
| O=C1c2c(O)cc(O)cc2OC(c2ccc(O)cc2)C1O (stereo not given) | 1.93% | – |
| C/C(=C\[C@@H](C)CC/C=C/CC/C=C/C(=O)O)[C@H](O)[C@H](C)C(=O)CCCC1CC(=O)NC(=O)C1 | -2.09% | – |
| C[C@@]12CCC[C@@](C)(C(=O)O)[C@H]1C[C@@H](O)[C@@]13C[C@@H](CC[C@@H]21)[C@](C)(O)C3 | -0.302% | – |
| C/C=C/[C@H]1[C@H]2C(=O)c3c(O)c(C)c(O)c(C)c3[C@]1(C(=O)O)C(=O)C=C2C | 5.12% | – |
| COc1ccc([C@@H]2c3cc4c(cc3C(=O)C(C)C2C)OCO4)cc1OC (stereo not given in full) | -0.64% | – |
| CCC(=O)N[C@@H](C[C@H](C)C(Cl)(Cl)Cl)C(=O)N1C(=O)C=C(OC)[C@@H]1CC(C)C | -1.08% | – |
| CN1CC[C@@]23c4ccccc4N[C@@H]1[C@@]21CCN(C)[C@@H]3Nc2ccccc21 | 1.78% | – |
| COc1ccc([C@@H]2c3cc4c(cc3C[C@H](C)C2C)OCO4)cc1OC (stereo not given in full) | -1.97% | – |
| C/C(=C\[C@H](C)C(=O)C[C@H](O)CC1CC(=O)NC(=O)C1)[C@@H]1OC(=O)CCCC/C=C/C[C@@H](O)[C@@H]1C | -2.51% | – |
| CC[C@@H](c1cc(OC)c(OC)cc1OC)[C@H](C)[C@@H](/C(C)=C/c1cc(OC)c(OC)cc1OC)c1cc(OC)c(OC)cc1OC | – | inactive |
| COc1cc2c(cc1OC)[C@@H](c1ccc3c(c1)OCO3)C(C)C(C)C2=O (stereo not given in full) | -2.7% | – |
| COc1ccc([C@@H]2CC(=O)c3c(cc(O)c(C/C=C(\C)CCC=C(C)C)c3O)O2)cc1 | 1.23% [at 9.19 µM] | – |
| C[C@@]12C[C@@H](C[C@@H]3C(=O)O[C@@H](c4ccoc4)[C@H](OC(=O)c4ccccc4)[C@@H]31)OC2=O | 1.74% | – |
| COc1cc(C2OCC3C(c4ccc(O)c(OC)c4)OCC23)ccc1O (stereo not given) | 3.13% [at 9.19 µM] | – |
| COC(=O)c1cc2cc3c(c(O)c2c(=O)o1)OC1(CC3)CC2=C(O1)C(=O)c1c(O)c(OC)cc(OC)c1C2=O (stereo not given) | 3.9% | – |
